Calpain2 inh – blocks pig calpain II enzyme activity. purified calpain II, fluorogenic peptide substrate, 30 min. inhibition, % at 16 µM. 220,000 compounds, 0.37% hits. AID 1236;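 active = inhibition above about 50%, limit read from the data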
zVAD death inh – L929 zVAD cell death inhibition. viability rescue, % at 10 µM. 220,000 compounds, 0.38% hits. L929 zVAD necroptosis rescue, ATP luminescence, 24 h; with zVAD 60 µM. AID 1377;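 active = activation, scaled between plate controls, above about 75%, limit read from the data; inactive = activation under that limit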;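 also: 0% = zVAD with DMSO and 100% = DMSO alone without zVAD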
Mcl1 Bid PPI – disrupts binding of human Mcl-1 to Bid peptide. TR-FRET Mcl-1/Bid-Dy647 peptide binding, 1536-well. inhibition, % at 21.7 µM. 220,000 compounds, 0.97% hits. Q07820. AID 1021;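 active = compounds that cut the binding signal by more than half at the single screening dose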;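 also: His-tagged Mcl-1 with europium anti-His antibody binding Bid BH3 peptide; 0% = Mcl-1 plus peptide wells and 100% = peptide-only wells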
Target sequence (Q07820 whole entry, looked up): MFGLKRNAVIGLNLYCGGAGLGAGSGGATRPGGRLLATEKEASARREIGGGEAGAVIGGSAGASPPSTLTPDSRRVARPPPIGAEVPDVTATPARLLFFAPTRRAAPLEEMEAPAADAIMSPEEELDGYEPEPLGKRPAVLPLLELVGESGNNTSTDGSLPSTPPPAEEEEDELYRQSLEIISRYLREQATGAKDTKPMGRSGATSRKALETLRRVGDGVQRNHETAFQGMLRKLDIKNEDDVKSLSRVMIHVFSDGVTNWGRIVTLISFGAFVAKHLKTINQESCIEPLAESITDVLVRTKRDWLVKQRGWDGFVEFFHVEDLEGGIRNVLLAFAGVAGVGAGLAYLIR
Mcl1-Noxa inh – Mcl-1/Noxa interaction inhibition | Q07820 | TR-FRET Mcl-1/Noxa peptide binding, 2 h | inhibition, % at 21.7 µM | 220,000 compounds, 1.5% hits;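 active = compounds that cut the protein-peptide binding signal by more than 50% relative to plate controls in a single-dose test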;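 also: His-tagged Mcl-1 with rhodamine Noxa BH3 peptide and terbium anti-His antibody; 0% = Mcl-1 plus Noxa peptide wells and 100% = peptide-only wells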
Bim-Mcl-1 – human Bim-Mcl-1 interaction inhibition; Q07820; Bead-based flow cytometry, Bim peptide-Mcl-1 binding; inhibition, % at 10 µM; 190,000 compounds, 0.1% hits; in the data active = inhibition above about 40%;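 also: 0% = no compound tracer wells and 100% = peptide blocker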
TNF necrop inh – blocks TNF-alpha induced death of Jurkat FADD-/- cells | Jurkat FADD-/- TNF necroptosis rescue, ATP luminescence, 24 h; 0 = TNF only, 100 = no-TNF cells | activation (protection from cell death), % at 10 µM | 220,000 compounds, 0.068% hits | AID 463075;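 active = activation, meaning protection from cell death, of at least 50% relative to plate controls; inactive = activation below 50%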;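 also: necroptosis triggered by 40 ng/mL TNF-alpha added together with compound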
* hit, by the source's call; · = not tested or not shown. In the library only some 2.8% were active in any assay of this set; here they are far more common.

SMILES	Calpain2 inh	zVAD death inh	Mcl1 Bid PPI	Mcl1-Noxa inh	Bim-Mcl-1	TNF necrop inh
COC(=O)Cn1c(=O)c2c(n(Cc3ccccc3)c1=O)N/C(=C/c1ccc(Br)cc1)C2=O	-31.1	1.3	-21.3	54.4*	·	-0.3
CN1CCN(C(c2ccccn2)c2cc(Cl)c3cccnc3c2O)CC1 (centres undefined)	2.6	4.3	37.1	46.1	0.0	-3.5
S=C(NCc1ccc(Cl)cc1)NC1CCN(Cc2ccccc2)CC1	54.0*	0.5	74.5*	21.7	-6.0	0.2
CCOC(=O)C1=C(C)N(c2ccc(C)cc2)C(=O)/C1=C\c1ccc(O)c(OC)c1	8.1	-0.1	-164.5	38.6	·	-8.9
O=c1c2cc3c(cc2[nH]c(=S)n1Cc1ccco1)OCO3	17.9	0.3	-17.1	10.4	10.0	-2.6
O=c1/c(=C/c2ccc(O)cc2)sc2n1CCCN=2	-7.7	3.9	-30.8	-5.4	-6.0	-5.0
O=C(Nc1ccccc1)c1ccc(=O)n(Cc2ccc(F)c(F)c2)c1	-6.5	3.1	-12.9	17.2	-1.0	1.1
O=C(c1cccs1)n1nc(-c2ccccc2)nc1NCc1ccc(F)cc1	1.4	0.0	-0.5	0.5	0.0	2.4
Cc1cc(C)c(NC(=O)Cn2cc3c(n2)CCCC3)c(C)c1	68.8*	0.3	-15.1	-7.2	-5.0	2.2
O=[N+]([O-])c1ccc(/C=N/n2c(CO)nc3ccccc32)s1	-4.8	26.3	30.3	57.7*	-6.0	-13.0
COc1cccc(C2=NOC(C(=O)N3CCOCC3)C2)c1 (centres undefined)	-25.6	-0.4	-5.4	2.5	1.0	1.6
CCOC(=O)c1cc(C#N)c(SCC(=O)OC)[nH]c1=O	-32.9	0.8	71.7*	21.1	·	3.2
COc1cccc(C(c2sc3nc(C)nn3c2O)N2CCc3ccccc3C2)c1 (centres undefined)	6.1	2.0	-8.9	52.1*	0.0	1.3
CCCC(=O)Nc1nc2ccc(OC)cc2s1	-10.5	72.0	-4.1	-3.2	-2.0	4.7
O=C(O)c1ccc(S(=O)(=O)Nc2ccc(O)c(Sc3nc4ccccc4s3)c2)cc1	-30.1	1.5	-46.2	50.8*	0.0	0.3
Cc1ccc(CNc2ccc(O)cc2)cc1	-54.2	0.2	-18.5	51.8*	1.0	-13.9
O=C(NCc1cccs1)C1CCCN1C(=O)Nc1ccc(F)cc1 (centres undefined)	2.2	0.5	-54.4	8.6	·	2.2
N=C1S/C(=C\c2ccccc2)C(=O)N1c1ccc(F)cc1	8.7	4.9	-56.5	13.0	-14.0	3.1
COc1c(Cl)cc(C(=O)Nc2ccccc2-c2ccccc2)cc1Cl	53.7*	0.3	2.4	10.4	3.0	-1.7
Cc1nn(-c2ccc(C(=O)O)cc2)c(C)c1Cl	-13.7	6.2	-18.0	0.4	4.0	0.6
CS(=O)(=O)c1ccc(C(=O)N2CCc3ccccc3C2)cc1	59.5*	1.4	-24.2	-5.8	2.0	1.9
O=C1C(Cl)=C(Nc2ccc3cn[nH]c3c2)C(=O)c2ccccc21	-13.9	-4.1	-67.2	92.8*	·	-24.9
COc1cccc(OCc2cc(/C=N/Nc3ccc(C(=O)O)cc3)ccc2OC)c1	-12.4	3.2	-34.5	67.1*	·	-9.0
CCOc1ccc(NS(=O)(=O)c2ccc(NC(=S)NC(=O)CC(C)C)cc2)cc1	52.1*	-0.8	-20.0	16.4	-1.0	0.9
O=C(Nc1ccccc1Cl)c1cnccn1	-57.6	0.0	-23.4	83.2*	1.0	-0.3
SMILES	Calpain2 inh	zVAD death inh	Mcl1 Bid PPI	Mcl1-Noxa inh	Bim-Mcl-1	TNF necrop inh
CC(C)Sc1nc(N)c2c3c(sc2n1)CN(C)CC3	-83.2	3.5	-13.8	57.6*	-2.0	0.7
CC(C)[C@H](NC(=O)NCCC1=CCCCC1)C(=O)O	-14.0	0.7	93.7*	-0.6	·	0.6
CC1CCc2c(sc3ncn(N)c(=N)c23)C1 (centres undefined)	6.2	0.5	2.7	6.6	·	1.9
CCN(CC)c1ccc(N=Cc2c(C)[nH]c3ccccc23)cc1	2.1	1.6	-101.7	60.7*	-4.0	-2.8
CCNc1nc(NCC)nc(N/N=C/c2ccc(O)c(O)c2)n1	-14.5	56.0	-44.7	54.1*	2.0	7.4
O=C(c1ccccc1)c1ccc2nc(-c3ccco3)c(-c3ccco3)nc2c1	-73.1	1.1	17.3	99.1*	18.0	-1.8
